Screening results from PubChem.
FBW7 activator – activators of human E3 ligase FBW7; hit rate 0.13% among 650,000; normalized activity (activation), % at 26.1 µM; AID 1259310; Q969H0; AlphaScreen FBW7–phospho-cyclin E peptide binding, activator screen; in the data active means normalized activity above about 1.9%;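 further: purified mutant Fbw7 with reduced substrate affinity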
GPR151 ag – human GPR151 activation. PathHunter beta-arrestin GPR151 cells, luminescence. hit rate 1% among 650,000. AID 1508602. activation, % at 11.2 µM. Q8TDV0; in the data active means activation above about 4.9%;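 further: 0% = median of compound wells and 100% = cells with positive control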
MITF primary – blocks human microphthalmia-associated transcription factor; O75030; AlphaScreen MITF homodimerization, bead proximity signal; hit rate 0.91% among 650,000; inhibition, % at 2.6 µM; in the data active means inhibition above about 50%;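 further: 0% = vehicle wells with protein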
Target sequence (O75030 whole entry, looked up): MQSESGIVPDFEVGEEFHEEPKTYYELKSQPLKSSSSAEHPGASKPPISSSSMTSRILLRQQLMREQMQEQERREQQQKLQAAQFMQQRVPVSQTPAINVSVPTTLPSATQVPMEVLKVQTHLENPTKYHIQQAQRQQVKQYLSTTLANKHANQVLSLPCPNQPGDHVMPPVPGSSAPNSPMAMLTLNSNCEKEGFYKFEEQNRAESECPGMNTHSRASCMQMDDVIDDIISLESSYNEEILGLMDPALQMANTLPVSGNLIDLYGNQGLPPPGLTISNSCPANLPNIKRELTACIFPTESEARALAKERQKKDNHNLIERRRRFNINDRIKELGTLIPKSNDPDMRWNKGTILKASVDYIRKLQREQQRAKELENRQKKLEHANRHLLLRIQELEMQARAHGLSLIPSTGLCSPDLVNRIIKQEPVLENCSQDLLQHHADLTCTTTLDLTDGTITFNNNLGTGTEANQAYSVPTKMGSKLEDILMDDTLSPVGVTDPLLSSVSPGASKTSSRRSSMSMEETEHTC
TEAD-YAP inh – TEAD-YAP interaction inhibition. HEK-TIYL cells, TEAD-Gal4/YAP UAS-luciferase luminescence. inhibition, % at 9.12 µM. hit rate 1.4% among 640,000; in the data active means inhibition above about 32%;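 further: 0% = median of test compound wells and 100% = reference inhibitor wells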
GPR151 conf act – human GPR151 activation, confirmation screen | shares compounds with GPR151 ag | AID 1508609 | 6,700 tested, under 10 active | GPR151 PathHunter beta-arrestin cells, luminescence, 90 min; % of EA-reagent control over plate median | activation, % at 11.2 µM;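 active means mean percent activation across replicates above the confirmation screen cutoff of 4.91%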
GPR119 ag – counter-screen for GPR151 activators: effect on human GPR119 | shares compounds with GPR151 ag | GPR119 PathHunter beta-arrestin cells, luminescence, 90 min; 0 = compound-well median, 100 = enzyme-acceptor control | activation, % at 11.2 µM | hit rate 0.3% among 6,700;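 active means mean percent activation in the counterscreen above 29.09%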;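 further: counterscreen on off-target GPR119 to flag nonselective hits from the GPR151 activator screen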
* hit, by the source's call; · = not tested or not shown. Hits are enriched below; roughly 3.5% of the tested compounds scored in any of these assays.

SMILES	FBW7 activator	GPR151 ag	MITF primary	TEAD-YAP inh	GPR151 conf act	GPR119 ag
NS(=O)(=O)c1ccc(NC(=O)COC(=O)CSc2ccc3c(c2)OCCO3)cc1	0	-1	-4	-9	·	·
CCN(CC)CCn1c2ccccc2n2c(C(=O)OC)c(C)nc12	0	0	31	12	·	·
CCC(=O)Oc1cc2c(C(=O)OC(C)C)c(C)oc2cc1Br	0	8.2*	-6	-44	1	17
CCc1ccc(N(C(=O)c2csnn2)C(C(=O)NC(C)(C)CC)c2ccncc2)cc1 (configuration not stated)	0	22*	10	-8	0	8
CCOC(=O)C(=O)Nc1ccc2nc3n(c(=O)c2c1)CCCCC3	0	5.4*	-22	2	0	-6
CCOc1ccc(CC(=O)NCCn2ccnc2C)cc1	0	3	1	5	·	·
Cc1ccccc1N(CC(=O)NC(C)(C)C)C(=O)CCC(=O)Nc1nccs1	0	5.7*	8	0	-1	-12
O=C(N/N=C/c1ccc(Cl)c([N+](=O)[O-])c1)c1cc(-c2ccccc2)n[nH]1	0	7.2*	21	-8	0	-10
COc1ccc2cc3c(N)nn(C(=O)c4ccncc4)c3nc2c1	0	1	-21	22	·	·
COc1ccccc1CC(=O)N1CCC[C@@H](Cn2nc(-c3cccs3)ccc2=O)C1	0	1	-8	5	·	·
COC(=O)COc1cccc(-c2nc(Nc3ccc4[nH]ncc4c3)c3ccccc3n2)c1	0	0	13	3	·	·
Fc1ccc(C2Nc3ccc(Br)cc3C(c3ccccc3)O2)cc1 (configuration not stated)	0	2	-6	0	·	·
CN(C)S(=O)(=O)N1CCC(Oc2ccc(C(=O)NC3CCCCC3)cc2)CC1	0	-1	-1	-14	·	·
COc1ccc(CN2CCCC(O)C2)cc1 (configuration not stated)	0	0	-7	6	·	·
Cc1nnsc1C(=O)Nc1cccc2ccccc12	0	1	6	-9	·	·
CN(C)CCN(Cc1ccccc1)Cc1ccc(O)cc1	0	-1	33	-1	·	·
CC(=O)Nc1ccc(Nc2nc(-c3ccc(C(=O)NC4CC4)cc3)nc3nc[nH]c23)cc1	0	7.8*	-2	-7	2	-11
CCOC(=O)c1c(C)n(C)c2ccc(OCC#N)cc12	0	7.1*	14	11	0	0
CN1C(=O)S/C(=C/c2ccc(OCc3cccc(C(=O)O)c3)cc2)C1=O	1	2	11	-30	·	·
COc1ccc(/C=C2\N=C(c3ccccc3OC)OC2=O)c(OC)c1	0	6.5*	-3	-7	0	-2
CCOc1ccc2nc(C(=O)N3CCCCC3)sc2c1	0	11*	4	-63	-1	-4
COc1ccc(CN2CCCC(N3CCN(c4ccccc4OC)CC3)C2)cc1O (configuration not stated)	0	1	-2	-1	·	·
CC1=CC(C)C(CNCCN2CCNCC2)C(C)C1 (configuration not stated)	0	4.9*	-8	-7	0	1
CCN(CC)C(=O)n1nnc2ccccc21	0	-1	18	27	·	·
NC(=O)C1CCN(C2=NC(=O)/C(=C\c3ccc(-c4cccc([N+](=O)[O-])c4)o3)S2)CC1	0	-1	-3	12	·	·
S=C(NCc1ccco1)N1CCN(C2CCCCC2)CC1	0	6.1*	0	-4	-1	-4
COc1cc(OC)cc(C(=O)N2CCN(C3CCCCC3)CC2)c1	0	5.0*	27	0	0	16
COC(=O)/C(=C\c1ccncc1)NC(=O)c1ccccc1	0	1	7	8	·	·
N#CCCNC(=O)Nc1ccccc1	0	0	-3	4	·	·
